Screens deposited in PubChem BioAssay by National Center for Advancing Translational Sciences (NCATS).
ELG1 genotox: qHTS screen for small molecules that induce genotoxicity in human embryonic kidney (HEK293T) cells expressing luciferase-tagged ELG1. HEK293T ELG1-luciferase reporter, luminescence, 16 h. Potency, µM (doses to about 46 µM), for inactives: top-dose activity change, positive = activation, hits mostly activators. actives 1.3% (n = 330,000). AID 504466, 2011; further: % of control where 0% means no effect; nearly all actives have a fitted effect of over 60% in size
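Genotoxicity was scored as increased ELG1-luciferase reporter signal, measured by ONE-Glo luminescence (30 min, room temperature). Compound or vehicle exposure of the HEK293T reporter cells lasted 16 hr at 37°C.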
SMN2 splice up: qHTS Assay for Enhancers of SMN2 Splice Variant Expression; HEK293 SMN2-luciferase splicing reporter, luminescence, 30-36 h; Potency, µM (highest dose often 46.1 µM), without a hit: at the highest dose activity change, positive = activation, actives largely listed as activators; actives 2.8% (n = 210,000); further: % of control where 0% means no effect; nearly all actives have a fitted effect of over 55% in size
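HEK293 cells carry an SMN2 […]–luciferase reporter in which exon 7 inclusion puts luciferase in frame. Cells were plated 10-12 h before compound addition, then incubated 30-36 h at 37C. ONE-Glo luminescence was read; sodium butyrate at 4.5 mM final served as control.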
Rab9 prom act: qHTS Assay for Rab9 Promoter Activators | Huh7 Rab9 promoter-luciferase reporter, luminescence, 24 h | Potency, µM (highest dose often 9.22 µM), for inactives: at the top dose activation, negative = inhibition, actives largely listed as activators | actives 2.8% (n = 320,000); further: % of control where 0% means no effect; nearly all actives have a fitted effect of over 60% in size
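Cells were plated at 1500 per well in reduced-serum medium with 10% FBS and left 2 h. Compound in DMSO was then added for 24 h at 37 °C. Reporter signal was read by luminescence after 10 min with luciferase detection reagent.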
NPC1 prom act: qHTS Assay for NPC1 Promoter Activators | Huh7 NPC1 promoter luciferase reporter, 24 h | Potency, µM (highest dose often 9.22 µM), inactives show at the highest dose activation, usual class: activators | AID 485313, 2010 | actives 2.4% (n = 320,000); further: % of control where 0% means no effect; nearly all actives have a fitted effect of over 60% in size
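Huh7 cells stably carrying NPC1 promoter–luciferase, plated in Opti-MEM with 10% FBS for 2 h, were exposed to compound in DMSO for 24 h at 37 °C; luciferase reagent was added for 10 min and luminescence read.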
Luc counter: Counterscreen for Luciferase (Kinase-Glo TM) Inhibition; Potency, µM (highest dose often 38.3 µM), inactives show at the top dose activity change, negative = inhibition, hits mostly inhibitors; Luciferin 4-monooxygenase (Photuris pensylvanica), Q27757; Kinase-Glo luciferase, ATP luminescence, 8 min; actives 0.28% (n = 200,000); further: on the % scale 0 is the no-effect control and ±100 the full control effect; nearly all actives have a fitted effect of over 60% in size
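Luminescence was the read-out, taken after 8-minute incubation at ambient temperature. Luciferase turned over luciferin with 10 uM ATP in imidazole pH 7.2 buffer containing KCl, MgCl2, Tween 20 and BSA.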
FLuc counter: qHTS profiling assay for firefly luciferase inhibitor/activator using purifed enzyme and Km concentrations of substrates (counterscreen for miR-21 project) | actives 6.9% (n = 360,000) | AID 588342, 2011 | purified FLuc, Km substrates, luminescence inhibition | Luciferin 4-monooxygenase (Photinus pyralis), P08659 | Potency, µM (highest dose often 57.5 µM), without a hit: top-dose activity change, negative = inhibition, actives largely listed as inhibitors;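 further: plate controls were vehicle for no effect and reference inhibitor for full effect; nearly all actives have a fitted effect of over 55% in size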
Target sequence (P08659 whole entry, looked up): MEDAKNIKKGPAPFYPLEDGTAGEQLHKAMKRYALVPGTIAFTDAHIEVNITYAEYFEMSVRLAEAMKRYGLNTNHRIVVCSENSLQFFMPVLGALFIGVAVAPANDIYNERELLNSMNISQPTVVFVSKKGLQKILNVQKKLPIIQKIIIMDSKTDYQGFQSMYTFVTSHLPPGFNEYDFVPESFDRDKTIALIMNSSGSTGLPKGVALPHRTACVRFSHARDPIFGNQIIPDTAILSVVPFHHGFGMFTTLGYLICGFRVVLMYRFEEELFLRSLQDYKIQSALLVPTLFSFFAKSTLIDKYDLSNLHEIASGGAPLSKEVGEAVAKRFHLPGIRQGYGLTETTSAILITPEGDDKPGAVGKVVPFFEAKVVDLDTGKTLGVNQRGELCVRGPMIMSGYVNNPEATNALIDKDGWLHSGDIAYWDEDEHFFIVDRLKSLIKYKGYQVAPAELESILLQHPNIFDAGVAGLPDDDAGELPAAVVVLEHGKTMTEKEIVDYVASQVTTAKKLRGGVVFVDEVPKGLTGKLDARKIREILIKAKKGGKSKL
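Purified P. pyralis luciferase (10nM final) with 10uM D-luciferin and 10uM ATP (Km levels) in 50mM Tris acetate pH 7.5, 10mM Mg acetate, 0.01% Tween-20, 0.05% BSA; qHTS 6-point titration, ~60 µM downward; luminescence read.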
* marks the source's active call; other numbers are inactive results; [ ] = dose if it differs, or a comment. Hits are enriched below; roughly 7.5% of the tested compounds scored in any of these assays. The call rests on the fitted dose curve; in most records, active means well fitted curve in the direction sought with a large enough effect; inconclusive means small, poorly fitted or top-dose-only effect, or another doubt; inactive means no such curve, though single readings can be large; an effect the other way counts as inactive or inconclusive. Potency means the concentration at half of the fitted maximal effect.

Screening COc1ccc(NC(=O)c2cc(CC(C)C)on2)cc1OC returned ELG1 genotox 21µM*, SMN2 splice up 21%, Rab9 prom act 1%, NPC1 prom act 6%, Luc counter -3% and FLuc counter inconclusive.
Screening c1ccc(-c2ccc(-c3cnc4n3CCCCC4)cc2)cc1 returned ELG1 genotox inconclusive, SMN2 splice up -15%, Rab9 prom act 26%, NPC1 prom act inconclusive, Luc counter -5% and FLuc counter 12µM*.
`Nc1cccc2c1C(=O)N(CC(=O)NC13CC4CC(CC(C4)C1)C3)C2=O` gave ELG1 genotox 0%, SMN2 splice up -3%, Rab9 prom act -3%, NPC1 prom act -1%, Luc counter 7% and FLuc counter -2%.
For O=C(CSc1nncc2ccccc12)Nc1cccc(C(=O)O)c1 the results were ELG1 genotox inconclusive, Rab9 prom act 21%, NPC1 prom act 22% and FLuc counter 11µM*.
CCOC(=O)c1c(NC(=O)COc2cccc(C(F)(F)F)c2)sc2c1CCC(C)C2 (stereo not drawn) was read as SMN2 splice up -10% and FLuc counter -4%.
For Nc1c(-c2cccs2)cnn1-c1nc(-c2ccc(F)cc2)cs1 the results were ELG1 genotox 5%, SMN2 splice up -6%, Rab9 prom act inconclusive, NPC1 prom act inconclusive, Luc counter -1% and FLuc counter 7.6µM*.
`O=C(Cn1nc(C(F)(F)F)c2c1CCC2)Nc1ccc(Cl)cc1` gave SMN2 splice up -19% and FLuc counter -13%.
For COCc1nc(-c2ccc(-c3ccccc3)nc2OC)no1 the results were ELG1 genotox 4%, SMN2 splice up 22µM*, Rab9 prom act 4µM*, NPC1 prom act inconclusive, Luc counter -2% and FLuc counter inconclusive.
Screening O=C(NC1CCS(=O)(=O)C1)c1cn(-c2ccccc2)nc1-c1ccccc1 (stereo not drawn) returned ELG1 genotox 4%, SMN2 splice up -11%, Rab9 prom act -3%, NPC1 prom act -5%, Luc counter -3% and FLuc counter 15µM*.
For Cc1nc2nc(CNC(=O)OC(C)(C)C)nn2c(C)c1CCC(=O)NCc1ccccc1Cl the results were SMN2 splice up -2% and FLuc counter 0%.
For Cc1nn(C)c2c1c(C(F)(F)F)cc(=O)n2Cc1cccc(Br)c1 the results were FLuc counter 0%.
Screening CCOC(=O)C1CCN(c2ncnc3c2nnn3C)CC1 returned FLuc counter -7%.
Screening CCOC(=O)c1ccc(NC(=O)c2nn(C)cc2Br)cc1 returned ELG1 genotox 21µM*, SMN2 splice up 24%, Rab9 prom act inconclusive, NPC1 prom act inconclusive, Luc counter -2% and FLuc counter 6.7µM*.
Screening Cc1cccc(CNC(=O)c2ccc(C)c(-n3c(C)nc4cccnc43)c2)c1 returned FLuc counter -7%.
For CCOc1ccc(NC(=O)CCS(=O)(=O)c2ccc(Br)s2)cc1 the results were SMN2 splice up -6% and FLuc counter -1%.
O=C(Nc1nc(=O)c2ccccc2s1)c1ccc(Cl)cc1 was read as ELG1 genotox 1.8µM*, SMN2 splice up 13µM*, Rab9 prom act 2.5µM*, NPC1 prom act 2.8µM*, Luc counter -2% and FLuc counter 1.1µM*.
For CC(C)Oc1ccc(/C=N/NC(N)=S)cc1 the results were ELG1 genotox 17%, SMN2 splice up inconclusive, Rab9 prom act inconclusive, NPC1 prom act inconclusive, Luc counter -1% and FLuc counter 15µM*.
For CSc1ncccc1C(=O)OCc1ccccc1 the results were ELG1 genotox inconclusive, SMN2 splice up 1%, Rab9 prom act inconclusive, NPC1 prom act 20%, Luc counter -5% and FLuc counter 19µM*.
For CC(C)(C)C1CCc2c(C(=O)NNC(=O)CCCC(=O)O)csc2C1 (stereo not drawn) the results were ELG1 genotox 0%, SMN2 splice up -5%, Rab9 prom act -2%, NPC1 prom act -2%, Luc counter 0% and FLuc counter 17µM*.
Screening COc1cccc(N/C(C)=C/C(=O)c2ccc(Br)cc2)c1 returned ELG1 genotox inconclusive, SMN2 splice up 18µM*, Rab9 prom act inconclusive, NPC1 prom act inconclusive, Luc counter 13% and FLuc counter 5.4µM*.
`CC(C)(C)c1ccc(-c2nc(C#N)c(NCc3ccncc3)o2)cc1` gave ELG1 genotox inconclusive, Rab9 prom act inconclusive, NPC1 prom act 16% and FLuc counter 6µM*.
COC(=O)c1ccccc1NC(=O)Cn1c(=O)n(CCCC(=O)NCCc2ccc(OC)c(OC)c2)c(=O)c2ccccc21 was read as SMN2 splice up 0% and FLuc counter -11%.
`O=C(N/N=C/c1ccc(F)cc1)c1ccc(Br)cc1` gave ELG1 genotox 14%, SMN2 splice up 7%, Rab9 prom act 27%, NPC1 prom act 23%, Luc counter 2% and FLuc counter 9.5µM*.
`CC(=O)Nc1cccc(C(=O)N/N=C/c2ccc(C)o2)c1` gave ELG1 genotox -1%, SMN2 splice up -22%, Rab9 prom act -5%, NPC1 prom act -5%, Luc counter 0% and FLuc counter -3%.
Screening Clc1cccc(CSc2ccc(-c3ccco3)nn2)c1 returned ELG1 genotox 8%, SMN2 splice up 26%, Rab9 prom act 27%, NPC1 prom act 12%, Luc counter -3% and FLuc counter 21µM*.
O=c1oc2ccccc2nc1/C=C(O)/C=C\c1ccccc1 was read as ELG1 genotox -6%, SMN2 splice up 5%, Rab9 prom act 0%, NPC1 prom act 10%, Luc counter -1% and FLuc counter -17%.
`COc1ccc(N2C(S)=C(C#N)C(=O)NC2c2ccc(OC)c(OC)c2)cc1` (stereo not drawn) gave ELG1 genotox 6%, Rab9 prom act -5%, NPC1 prom act -7%, Luc counter 0% and FLuc counter inconclusive.
For N/C(=N\OC(=O)c1ccc2c(c1)OCO2)c1cccc([N+](=O)[O-])c1 the results were ELG1 genotox inconclusive, SMN2 splice up -9%, Rab9 prom act inconclusive, NPC1 prom act 7%, Luc counter -23% and FLuc counter 0.43µM*.
For Cc1ccc(NC(=O)CSc2nc(C3CCCC3)nc3c2c(=O)n(C)c(=O)n3C)c(C)c1 the results were FLuc counter 0%.
Screening COc1cc(/C=C2/SC(=O)NC2=O)ccc1OCc1ccccc1 returned ELG1 genotox 10%, Rab9 prom act 11%, NPC1 prom act 2% and FLuc counter inconclusive.
